The target in assay [1] is Paired box protein Pax-6 (Homo sapiens) (UniProt P26367). As to the kind of experiment: ATG_Pax6_CIS: Attagene CIS-FACTORIAL HepG2 Assay for human Paired Box 6 (PAX6) (AID 2282956). To be noted: HepG2 CIS-FACTORIAL PAX6 reporter transcription, RNA readout; actives raise or lower the signal. In short, it runs like this:
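Transient MRTU transfection of HepG2 → compound exposure 24 h → TriZol RNA, oligo(dT) RT → PCR, 6-FAM primer extension, HpaI cut → capillary electrophoresis; activity fitted both directions against DMSO.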

Assay [2] in a line: ATG_PXRE_CIS: Attagene CIS-FACTORIAL HepG2 Assay for human Pregnane X Receptor Element (PXRE) (AID 2282957). Conditions: HepG2 Attagene CIS-FACTORIAL PXRE reporter, mRNA; actives raise or lower the signal. The method in brief:
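Transiently transfected HepG2 cells were dosed and incubated for 24 h. RNA was then isolated, DNase-treated, reverse-transcribed and reporter sequences amplified. Labeled, HpaI-digested fragments were quantified by capillary electrophoresis against DMSO.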

Assay [3] is described as follows: ATG_PPRE_CIS: Attagene CIS-FACTORIAL HepG2 Assay for human Peroxisome Proliferator-activated Response Element (PPRE) (AID 2282958). Conditions: HepG2 PPRE cis-element reporter, Attagene transcription factor profiling; actives raise or lower the signal. In short, it runs like this: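 Read-out: fluorescent reporter mRNA fragments resolved by capillary electrophoresis after RT-PCR. HepG2 cells carried transiently transfected PPRE-driven cis reporter constructs and were dosed for 24 h; gain or loss of signal fitted relative to DMSO.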

The nature of assay [4]: ATG_RORE_CIS: Attagene CIS-FACTORIAL HepG2 Assay for human RAR-related Orphan Receptor Element (RORE) (AID 2282959). Conditions: HepG2 Attagene cis-factorial RORE reporter, mRNA; actives raise or lower the signal. In short, it runs like this:
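Readout: fluorescent reporter mRNA by RT-PCR plus capillary electrophoresis, 24 h after dosing transfected HepG2 cells. Endogenous transcription factor activity on a cis promoter element is measured. Gain or loss of signal fitted against DMSO.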

Assay [5] can be described thus: ATG_Sox_CIS: Attagene CIS-FACTORIAL HepG2 Assay for human SRY-box transcription factor (SOX) (AID 2282960). Conditions: HepG2 Attagene cis-factorial SOX reporter, mRNA; actives raise or lower the signal. In short, it runs like this:
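Read-out: fluorescent RT-PCR products of SOX1-linked reporter transcripts resolved by capillary electrophoresis, fitted bidirectionally against DMSO. Transiently transfected HepG2 cells, 24 h after chemical exposure, endogenous transcription factor activity.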

The target of assay [6] is Transcription factor Sp1 (Homo sapiens) (UniProt P08047). As to the kind of experiment: ATG_Sp1_CIS: Attagene CIS-FACTORIAL HepG2 Assay for human Specificity Protein 1 (Sp1) (AID 2282961). To be noted: HepG2 Sp1 cis-reporter transcription, actives raise or lower the signal. The method in brief: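 Read-out: fluorescence of 6-FAM-labeled, HpaI-digested RT-PCR products separated by capillary electrophoresis. HepG2 cells carried transfected cis-element reporter units and were exposed to chemicals for 24 h; gain or loss of signal fitted relative to DMSO.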

The nature of assay [7]: ATG_SREBP_CIS: Attagene CIS-FACTORIAL HepG2 Assay for human Sterol Regulatory Element Binding (SREBP) (AID 2282962). Conditions: HepG2 Attagene cis-factorial SREBP reporter, mRNA; actives raise or lower the signal. In short, it runs like this: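 Transfected HepG2 (cis-regulated reporter library, endogenous TFs) → compound 24 h → total RNA → oligo(dT) RT → reporter-specific PCR → FAM primer extension, HpaI cut → CE fluorescence. Fit bidirectional vs DMSO.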

The target in assay [8] is Signal transducer and activator of transcription 3 (Homo sapiens) (UniProt P40763). The experiment in a line: ATG_STAT3_CIS: Attagene CIS-FACTORIAL HepG2 Assay for human Signal Transducer and Activator of Transcription 3 (STAT3) (AID 2282963). Conditions: HepG2, Attagene cis-factorial STAT3 reporter transcription; actives raise or lower the signal. The method in brief:
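After a 24 h compound incubation, total RNA from MRTU-transfected HepG2 cells was converted to cDNA and reporter sequences PCR-amplified, labelled and profiled by capillary electrophoresis. Gain and loss of signal were referenced to DMSO.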

The nature of assay [9]: ATG_TA_CIS: Attagene CIS-FACTORIAL HepG2 Assay for human TA Basal Promoter (AID 2282964). Conditions: HepG2 Attagene CIS-factorial TA basal promoter reporter; actives raise or lower the signal. In short, it runs like this:
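Fluorescence from labelled RT-PCR reporter fragments, separated by capillary electrophoresis, gives the signal. Cells: HepG2 transiently carrying multiple reporter units, 24 h chemical dosing. Gain or loss relative to DMSO.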

Assay [10] in a line: ATG_TCF_b_cat_CIS: Attagene CIS-FACTORIAL HepG2 Assay for human T-Cell-Factor with beta-catenin (TCF/b-cat) (AID 2282965). To be noted: HepG2 TCF/beta-catenin cis-reporter transcription, actives raise or lower the signal. The method in brief: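 Measured: reporter mRNA in HepG2 transiently transfected with cis-promoter reporter units, 24 h after chemical addition. Fitting was bidirectional, DMSO as negative control.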

A short description of assay [11]: ATG_TAL_CIS: Attagene CIS-FACTORIAL HepG2 Assay for human TAL Basal Promoter (AID 2282966).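 Also: background control endpoint measuring basal TAL promoter reporter mRNA not a specific factor.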 To be noted: HepG2 Attagene cis-factorial TAL promoter reporter; actives raise or lower the signal. The method in brief:
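Readout: reporter mRNA, fluorescence by CE. System: HepG2, transient multi-reporter transfection, endogenous TF activity. Exposure: 24 h. Analysis: bidirectional, DMSO-normalized; background control.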

Assay [12] in a line: ATG_TGFb_CIS: Attagene CIS-FACTORIAL HepG2 Assay for human Transforming Growth Factor (TGF) (AID 2282967). To be noted: HepG2 Attagene CIS TGFb reporter, mRNA transcription; actives raise or lower the signal. In short, it runs like this: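 Bidirectional fitting relative to DMSO gave the endpoint. Underlying data: reporter mRNA from HepG2 cells carrying transiently transfected cis-regulated reporter constructs, harvested 24 h after dosing and analyzed by RT-PCR and capillary electrophoresis.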

A short description of assay [13]: ATG_VDRE_CIS: Attagene CIS-FACTORIAL HepG2 Assay for human Vitamin D Receptor Element (VDRE) (AID 2282968). To be noted: HepG2 VDRE cis-reporter transcription, actives raise or lower the signal. The method in brief: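 In transiently transfected HepG2 liver cells, gain or loss of reporter mRNA after 24 h exposure is scored relative to DMSO, using fluorescence detection by capillary electrophoresis of RT-PCR products.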

Assay [14] addresses Estrogen receptor (Homo sapiens) (UniProt P03372). As to the kind of experiment: ATG_ERa_TRANS: Attagene TRANS-FACTORIAL HepG2 Assay for human Estrogen Receptor alpha (ERa) (AID 2282970; active = hit-call score of the fitted dose curve at least 0.9, where 1 is the maximum). To be noted: HepG2 Attagene TRANS ERa GAL4 reporter, mRNA. In short, it runs like this: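 Transactivation via ERa-Gal4 chimera in HepG2; 24 hour incubation; reporter mRNA detected by fluorescence RT-PCR and capillary electrophoresis.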

The target in assay [15] is X-box-binding protein 1 (Homo sapiens) (UniProt P17861). The experiment in a line: ATG_Xbp1_CIS: Attagene CIS-FACTORIAL HepG2 Assay for human X-box Binding Protein 1 (XBP1) (AID 2282972). To be noted: HepG2 XBP1 cis-element reporter, Attagene multiplex; actives raise or lower the signal. In short, it runs like this:
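HepG2, transient MRTU transfection (cis-promoter driven), 24 h compound exposure. Total RNA → oligo(dT) RT → PCR → 6-FAM labeling → HpaI cut → CE. Bidirectional fit vs DMSO.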

Assay [16] in a line: ATG_M_19_TRANS: Attagene TRANS-FACTORIAL HepG2 Assay for M19 Transcription Factor (Internal Marker) (AID 2282974; active = hit-call score of the fitted dose curve at least 0.9, where 1 is the maximum). Conditions: HepG2 Attagene TRANS-FACTORIAL M19 internal marker reporter. In short, it runs like this: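 24 h chemical exposure of transiently transfected HepG2 (MRTU library). RNA → oligo(dT) RT → PCR → 6-FAM labelling → HpaI cut → CE fluorescence. Positive-direction fit vs DMSO baseline; background internal-marker readout.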

A short description of assay [17]: ATG_GAL4_TRANS: Attagene TRANS-FACTORIAL HepG2 Assay for GAL4 (Internal Marker) (AID 2282976; active = hit-call score of the fitted dose curve at least 0.9, where 1 is the maximum). To be noted: HepG2 Attagene TRANS GAL4 internal marker reporter. In short, it runs like this:
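Fluorescence from capillary electrophoresis of labelled RT-PCR products quantifies reporter mRNA induction after 24 h dosing of HepG2 cells carrying transfected GAL4-UAS reporter transcription units. Vehicle DMSO serves as baseline.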

For assay [18], the target named is Estrogen-related receptor gamma (Homo sapiens) (UniProt P62508). The experiment in a line: ATG_ERRg_TRANS: Attagene TRANS-FACTORIAL HepG2 Assay for human Estrogen-Related Receptor gamma (ERRg) (AID 2282977; active = hit-call score of the fitted dose curve at least 0.9, where 1 is the maximum;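 also: hits increase reporter signal over DMSO so potencies reflect activators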). To be noted: HepG2 Attagene TRANS reporter, ERRg transactivation. In short, it runs like this:
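HepG2 cells transiently transfected with multiplexed GAL4-UAS reporter units and chimeric NR-Gal4 constructs were exposed to test chemicals for 24 h. Reporter mRNA was measured by RT-PCR, 6-FAM primer extension, HpaI digestion and capillary electrophoresis; gain-of-signal versus DMSO.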

In assay [19] the target is Nuclear receptor subfamily 1 group I member 3 (Homo sapiens) (UniProt Q14994). The experiment in a line: ATG_CAR_TRANS: Attagene TRANS-FACTORIAL HepG2 Assay for human Constitutive Androstane Receptor (CAR) (AID 2282969; active = hit-call score of the fitted dose curve at least 0.9, where 1 is the maximum;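 also: activators raise reporter mRNA above DMSO so AC50 marks induction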). Conditions: HepG2 Attagene TRANS-FACTORIAL CAR reporter. The method in brief: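 Readout is reporter mRNA induction, quantified by fluorescent primer extension and capillary electrophoresis after RT-PCR. Cells were HepG2 transiently carrying chimeric NR-Gal4 constructs with GAL4-UAS reporters, treated for 24 h; activity scored upward from DMSO.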

Inconclusive results are not listed. Calls of active or inactive are those of the source. The calls were made as follows, unless noted: active = hit-call score of the fitted dose curve at least 0.9, where 1 is the maximum; inactive = score below 0.9.

Chain of Estrogen receptor (Homo sapiens) (P03372 whole entry, looked up, the tested form may be a part): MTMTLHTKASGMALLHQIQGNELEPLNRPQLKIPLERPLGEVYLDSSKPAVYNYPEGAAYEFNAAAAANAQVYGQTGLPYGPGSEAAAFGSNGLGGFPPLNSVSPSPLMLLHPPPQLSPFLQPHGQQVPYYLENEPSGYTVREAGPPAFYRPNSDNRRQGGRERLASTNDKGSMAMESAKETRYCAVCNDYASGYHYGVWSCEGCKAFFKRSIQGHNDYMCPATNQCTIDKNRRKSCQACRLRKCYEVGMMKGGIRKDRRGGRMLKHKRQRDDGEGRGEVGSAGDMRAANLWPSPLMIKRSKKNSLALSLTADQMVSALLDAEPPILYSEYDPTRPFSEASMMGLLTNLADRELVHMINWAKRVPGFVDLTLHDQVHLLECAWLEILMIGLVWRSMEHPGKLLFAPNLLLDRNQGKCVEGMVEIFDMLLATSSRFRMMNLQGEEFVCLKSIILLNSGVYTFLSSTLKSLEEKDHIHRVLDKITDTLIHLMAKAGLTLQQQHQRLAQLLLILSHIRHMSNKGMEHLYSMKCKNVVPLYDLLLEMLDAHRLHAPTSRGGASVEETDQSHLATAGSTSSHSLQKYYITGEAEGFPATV
Chain of Signal transducer and activator of transcription 3 (Homo sapiens) (P40763 whole entry, looked up): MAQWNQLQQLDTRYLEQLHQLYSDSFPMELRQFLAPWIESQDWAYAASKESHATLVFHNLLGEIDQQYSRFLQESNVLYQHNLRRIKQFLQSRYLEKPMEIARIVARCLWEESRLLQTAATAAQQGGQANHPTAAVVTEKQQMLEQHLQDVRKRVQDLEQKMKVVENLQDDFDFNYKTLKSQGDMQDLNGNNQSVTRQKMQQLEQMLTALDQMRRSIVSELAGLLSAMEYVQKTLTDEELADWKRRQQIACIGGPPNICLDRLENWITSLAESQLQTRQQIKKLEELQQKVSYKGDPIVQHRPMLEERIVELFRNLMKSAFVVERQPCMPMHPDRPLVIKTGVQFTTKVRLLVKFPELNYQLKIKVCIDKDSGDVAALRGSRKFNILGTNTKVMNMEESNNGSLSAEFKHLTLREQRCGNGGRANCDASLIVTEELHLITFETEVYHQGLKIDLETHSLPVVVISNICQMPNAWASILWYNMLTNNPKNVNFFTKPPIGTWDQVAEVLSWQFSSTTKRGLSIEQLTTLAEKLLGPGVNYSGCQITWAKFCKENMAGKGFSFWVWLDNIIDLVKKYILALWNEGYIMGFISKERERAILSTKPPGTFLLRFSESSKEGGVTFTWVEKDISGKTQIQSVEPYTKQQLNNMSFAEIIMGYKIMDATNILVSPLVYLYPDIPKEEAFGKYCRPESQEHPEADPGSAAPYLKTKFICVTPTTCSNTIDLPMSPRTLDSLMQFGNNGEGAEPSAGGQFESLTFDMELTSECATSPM
Chain of X-box-binding protein 1 (Homo sapiens) (P17861 whole entry, looked up): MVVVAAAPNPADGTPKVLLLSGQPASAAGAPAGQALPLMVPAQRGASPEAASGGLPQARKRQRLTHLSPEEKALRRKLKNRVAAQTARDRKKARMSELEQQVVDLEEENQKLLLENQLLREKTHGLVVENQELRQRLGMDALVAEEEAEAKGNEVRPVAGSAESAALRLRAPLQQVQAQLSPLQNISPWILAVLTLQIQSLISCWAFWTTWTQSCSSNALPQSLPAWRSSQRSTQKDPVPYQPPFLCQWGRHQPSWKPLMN
Chain of Paired box protein Pax-6 (Homo sapiens) (P26367 whole entry, looked up): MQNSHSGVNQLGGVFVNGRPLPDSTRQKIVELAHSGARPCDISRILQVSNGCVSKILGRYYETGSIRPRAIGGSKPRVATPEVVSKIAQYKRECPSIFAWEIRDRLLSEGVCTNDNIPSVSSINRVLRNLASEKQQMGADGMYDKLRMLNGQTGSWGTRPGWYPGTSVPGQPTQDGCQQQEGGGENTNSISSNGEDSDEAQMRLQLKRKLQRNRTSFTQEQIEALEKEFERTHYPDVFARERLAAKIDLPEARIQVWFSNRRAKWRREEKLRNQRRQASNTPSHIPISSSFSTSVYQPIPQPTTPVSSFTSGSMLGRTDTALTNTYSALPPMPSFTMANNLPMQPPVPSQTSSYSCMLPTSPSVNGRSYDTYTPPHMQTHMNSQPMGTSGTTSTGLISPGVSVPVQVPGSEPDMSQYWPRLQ
Chain of Transcription factor Sp1 (Homo sapiens) (P08047 whole entry, looked up): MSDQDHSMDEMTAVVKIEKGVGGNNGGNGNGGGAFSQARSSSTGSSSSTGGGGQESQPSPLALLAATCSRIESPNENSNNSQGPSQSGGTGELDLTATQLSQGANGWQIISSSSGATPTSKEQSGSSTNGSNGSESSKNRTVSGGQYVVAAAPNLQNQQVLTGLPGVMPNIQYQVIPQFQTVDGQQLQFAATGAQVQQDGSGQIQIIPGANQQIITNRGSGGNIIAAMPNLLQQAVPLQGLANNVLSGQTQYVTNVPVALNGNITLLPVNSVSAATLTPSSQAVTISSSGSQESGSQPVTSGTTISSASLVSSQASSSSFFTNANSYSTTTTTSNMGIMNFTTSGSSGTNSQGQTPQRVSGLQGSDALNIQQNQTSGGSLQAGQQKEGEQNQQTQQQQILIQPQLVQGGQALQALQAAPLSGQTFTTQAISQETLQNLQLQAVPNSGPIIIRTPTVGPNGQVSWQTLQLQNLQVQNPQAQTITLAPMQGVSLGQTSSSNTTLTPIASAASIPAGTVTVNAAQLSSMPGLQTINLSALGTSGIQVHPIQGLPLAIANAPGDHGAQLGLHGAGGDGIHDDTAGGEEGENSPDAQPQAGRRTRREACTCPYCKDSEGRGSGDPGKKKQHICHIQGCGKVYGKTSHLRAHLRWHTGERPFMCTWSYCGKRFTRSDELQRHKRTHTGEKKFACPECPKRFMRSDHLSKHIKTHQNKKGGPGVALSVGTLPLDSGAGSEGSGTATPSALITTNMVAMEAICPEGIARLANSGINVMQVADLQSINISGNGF
Chain of Nuclear receptor subfamily 1 group I member 3 (Homo sapiens) (Q14994 whole entry, looked up, the tested form may be a part): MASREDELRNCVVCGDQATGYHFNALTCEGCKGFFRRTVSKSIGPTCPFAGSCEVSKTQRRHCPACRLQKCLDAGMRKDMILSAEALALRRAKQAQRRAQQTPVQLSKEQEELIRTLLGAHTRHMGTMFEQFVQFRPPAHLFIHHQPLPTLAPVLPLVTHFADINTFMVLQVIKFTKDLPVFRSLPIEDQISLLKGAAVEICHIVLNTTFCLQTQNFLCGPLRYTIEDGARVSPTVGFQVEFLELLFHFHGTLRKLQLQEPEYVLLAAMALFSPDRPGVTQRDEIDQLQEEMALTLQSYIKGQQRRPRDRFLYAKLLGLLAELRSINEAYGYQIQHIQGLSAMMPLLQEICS
Chain of Estrogen-related receptor gamma (Homo sapiens) (P62508 whole entry, looked up, the tested form may be a part): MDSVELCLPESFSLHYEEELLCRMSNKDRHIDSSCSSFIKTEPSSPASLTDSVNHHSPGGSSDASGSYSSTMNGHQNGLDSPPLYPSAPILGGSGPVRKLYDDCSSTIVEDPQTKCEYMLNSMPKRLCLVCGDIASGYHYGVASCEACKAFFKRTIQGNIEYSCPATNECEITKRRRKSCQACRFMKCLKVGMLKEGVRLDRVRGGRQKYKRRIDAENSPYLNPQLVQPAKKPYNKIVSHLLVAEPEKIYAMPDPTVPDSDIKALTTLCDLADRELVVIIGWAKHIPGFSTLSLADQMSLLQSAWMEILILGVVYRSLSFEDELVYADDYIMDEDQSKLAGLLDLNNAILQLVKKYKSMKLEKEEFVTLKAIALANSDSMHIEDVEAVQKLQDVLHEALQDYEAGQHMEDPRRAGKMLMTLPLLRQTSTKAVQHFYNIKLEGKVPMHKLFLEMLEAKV

A word on the AC50: it is the concentration giving half of the maximal activity seen. As for `CC(CC=O)CCCC(C)(C)O` (stereo unspecified), the molecule was classed as inactive in [1], in assay [3], in assay [4], in [5], in [6] and in assay [7]. In addition, the result in assay [8], in assay [9], in [10], in [11], in [12] and in [13] was inactive. Besides, the molecule was called inactive in assay [14], in assay [15], in [16], in assay [17] and in assay [18]. In assay [2], the half-maximal activity concentration (AC50) was 41.2 µM (active).
In the case of `O=C(O)c1cc2ccccc2nc1C(=O)O`, the call in assay [1], in assay [2], in [3], in [4], in assay [5] and in [6] was inactive. Further, the call in assay [7], in assay [8], in assay [9], in [10], in [11] and in assay [12] was inactive. For the same molecule, the result in assay [13] was inactive.
Consider `CN1C(=O)N(C)C(O)C1O` (stereo unspecified), for which the molecule was called inactive in assay [1], in assay [2], in assay [3], in assay [4], in assay [5] and in assay [6]. Also, the molecule was called inactive in assay [7], in assay [8], in assay [9], in [10], in [11] and in assay [12]. In addition, the outcome in assay [13], in [19], in [14], in assay [15], in assay [16] and in [17] was inactive.
`CC(=O)Oc1ccc(C(C)=O)cc1`: the call in assay [1], in assay [2], in [3], in [4], in assay [5] and in assay [6] was inactive. In addition, the outcome in [7], in [8], in assay [9], in assay [10], in assay [11] and in [12] was inactive. For the same molecule, the outcome in [13], in [19], in assay [14], in [15] and in [16] was inactive.

The values are drawn from PubChem BioAssay (EPA / NIEHS).
